JMJD2A Tudor = JMJD2A Tudor domain (human) inhibition; Potency, µM (doses to about 114 µM), hits mostly inhibitors; O75164; AlphaScreen JMJD2A-Tudor / H3K4me3 peptide binding; AID 504339; 390,000 tested, 4.4% active; further: nearly all actives have a fitted effect of over 50% in size
G9a inh = G9a (human) methyltransferase inhibition | 350,000 tested, 8.8% active | G9a H3K9 monomethylation, AlphaScreen, 2 h | Q96KQ7 | AID 504332 | Potency, µM (titrated, usually from 102 µM), most hits filed as inhibitors; further: nearly all actives have a fitted effect of over 75% in size
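Step 1: enzyme (final 20 nM) with compound, 15 min RT. Step 2: substrate peptide 500 nM and SAM 20 uM, 2 h RT. Step 3: anti-H3K9me1 antibody and AlphaScreen beads, 10 min, then plate read.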
Sfp PPTase inh = Sfp phosphopantetheinyl transferase inhibition; Potency, µM, most hits filed as inhibitors; Biochemical Sfp PPTase activity, qHTS; 310,000 tested, 3.5% active;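 further: the enzyme is Sfp with the accession as filed and its product quenches rhodamine fluorescence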
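After 15 min at room temperature with compound, 15 nM Sfp received 5 uM rhodamine-CoA plus 12.5 uM BHQ-2-ybbR (50 mM Hepes pH 7.6, 10 mM MgCl2). Rate came from the fluorescence difference over 30 min, ex 525/em 598 nm.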
HP1b binding inh = blocks HP1-beta chromodomain binding to methylated histone tails; P83916; AlphaScreen HP1-beta / biotin-H3K9me3 peptide binding; Potency, µM (highest dose often 114 µM), usual class: inhibitors; 390,000 tested, 0.56% active; AID 540317; further: nearly all actives have a fitted effect of over 70% in size
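Compound inhibition of the preformed complex between 50 nM HP1-beta and 50 nM biotinylated H3K9me3 peptide was read by AlphaScreen. Buffer was PBS pH 7.4 with 0.01% Tween-20. Incubations ran 30 min at room temperature, with 10 ug/mL donor/acceptor beads.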
BAZ2B block = inhibitors of human BAZ2B bromodomain. Q9UIF8. AlphaScreen BAZ2B-H3K14Ac peptide displacement. Potency, µM (series often up to 114 µM), actives largely listed as inhibitors. 360,000 tested, 4.4% active; further: nearly all actives have a fitted effect of over 60% in size
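Inhibition is scored as reduced AlphaScreen emission. The BAZ2B/b-H3(5-23)K14Ac complex (50 nM each) in PBS pH 7.4, 0.01% Tween-20 meets compound (up to 110 uM) for 30 min at RT before bead addition.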
L3MBTL1 block = inhibitors of human L3MBTL1; Q9Y468; AlphaScreen L3MBTL1–H3K9me1 peptide binding; Potency, µM (top dose mostly 57.1 µM), most hits filed as inhibitors; 230,000 tested, 0.66% active; further: nearly all actives have a fitted effect of over 60% in size
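AlphaScreen assay: L3MBTL1 (50 nM final) was preincubated 30 min at room temperature with biotinylated H3(1-15)K9me1 peptide (75 nM final), then 30 min with library compounds; streptavidin donor and nickel chelate acceptor beads (10 ug/mL final) added, 30 min dark.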
Large screens that a line does not name were inactive; ! = not confirmed by another sample. Shown are actives, neighbours in structure and some others; about 12% of the full set was active somewhere. The call rests on the fitted dose curve; in most records, active means well fitted curve in the direction sought with a large enough effect; inconclusive means small, poorly fitted or top-dose-only effect, or another doubt; inactive means no such curve, though single readings can be large; an effect the other way counts as inactive or inconclusive.

CC(=O)OCC1=C(C(=O)O)N2C(=O)C(NC(=O)c3ccc(COc4ccc(Cl)cc4)o3)C2SC1 (stereo not given)	JMJD2A Tudor inconclusive, G9a inh inconclusive (no result: L3MBTL1 block)
COCCn1c(C)cc(C(=O)CSc2nncn2-c2ccccc2)c1C	G9a inh 50µM
COc1ccc(NC2=Nc3cccc4cccc2c34)cc1OC	JMJD2A Tudor inconclusive, G9a inh inconclusive
CC[C@@H](C)C(N)C(=O)O (stereo not given in full)	none (no result: JMJD2A Tudor, HP1b binding inh, BAZ2B block, L3MBTL1 block)
O=c1[nH]c2cc([N+](=O)[O-])cc([N+](=O)[O-])c2[nH]c1=O	none (no result: JMJD2A Tudor, G9a inh, HP1b binding inh, BAZ2B block, L3MBTL1 block)
COc1ccc(N2CCN(c3ncnc4c3nnn4Cc3ccccc3Cl)CC2)cc1	none
N#Cc1ccccc1Sc1ccccc1C(=O)NCC(c1ccco1)N1CCCC1 (stereo not given)	JMJD2A Tudor inconclusive, G9a inh 2.8µM, HP1b binding inh inconclusive, BAZ2B block 50µM (no result: Sfp PPTase inh)
COc1ccccc1CNC(=O)c1ccc(N2CCCC2)c(NC(=O)NCCC(C)C)c1	none (no result: Sfp PPTase inh, L3MBTL1 block)
Cc1cccc(C)c1OCC(=O)NC1CC1	Sfp PPTase inh 50µM (no result: L3MBTL1 block)
O=c1ccc2cc(O)c(O)cc2o1	JMJD2A Tudor inconclusive, G9a inh inconclusive, Sfp PPTase inh 56.2µM!
CNC(=O)c1c(NC(=O)CCS(=O)(=O)c2ccc(C)cc2)sc2c1CCN(C(=O)OC)C2	G9a inh 50µM (no result: Sfp PPTase inh)
NC(N)=N/N=C/c1ccc(OCc2ccccc2Cl)cc1	JMJD2A Tudor inconclusive, Sfp PPTase inh 50.1µM
COc1ccccc1NC(=O)C1=C(C)NC2=C(C(=O)CC(c3ccc(OC)c(OC)c3)C2)C1c1coc2ccccc2c1=O (stereo not given)	G9a inh 45µM
CC(OC(=O)CC1CCCCC1)C(=O)Nc1ccc(F)cc1 (stereo not given)	none (no result: Sfp PPTase inh)
Cc1ccc(CNS(=O)(=O)c2cc(C(=O)Nc3cccc(C(F)(F)F)c3)ccc2F)cc1	none (no result: Sfp PPTase inh, L3MBTL1 block)
O=c1cc(CN2CCN(c3ccc(O)cc3)CC2)nc2scc(-c3ccccc3)n12	G9a inh 10µM, Sfp PPTase inh 56µM, HP1b binding inh inconclusive
O=C(Nc1nc2ccccc2n1CCN1CCOCC1)c1cccc([N+](=O)[O-])c1	none (no result: JMJD2A Tudor, Sfp PPTase inh, HP1b binding inh, BAZ2B block, L3MBTL1 block)
Cc1cc(SC(C)C(=O)NCC(=O)Nc2ccc(F)c(F)c2F)nc2ccccc12 (stereo not given)	none
Cc1cc(C(F)F)n2ncc(C(=O)O)c2n1	none
NC(=O)c1ncn([C@@H]2O[C@H](CO)[C@@H](O)[C@H]2O)c1O	G9a inh 25µM!
O=C(CN1CCC(n2nnc3cc(F)ccc32)CC1)NCc1ccco1	G9a inh inconclusive, Sfp PPTase inh 56µM, BAZ2B block 79µM
Cc1cc(C)n(/N=C\c2c(O)ccc3ccccc23)c(=O)c1C(N)=O	JMJD2A Tudor 89µM, G9a inh 1.1µM (no result: L3MBTL1 block)
S=C(Nc1ccccc1Cl)N1CCN(c2ccccn2)CC1	none (no result: G9a inh)
COC(=O)N1C2=C(c3ccccc3[C@@H]1CC(=O)Nc1ccc(Br)cc1)[C@@H]1C(=O)N(c3ccccc3)C(=O)[C@@H]1[C@H](C)C2	none (no result: JMJD2A Tudor, G9a inh, HP1b binding inh, BAZ2B block, L3MBTL1 block)
COc1ccc(OC)c(C2/C(=C(/O)c3ccccc3)C(=O)C(=O)N2Cc2ccco2)c1 (stereo not given)	none
CC(C)NC(=O)N1CC2(CCN(C(=O)c3cc(C(F)(F)F)cc(C(F)(F)F)c3)CC2)C1	none (no result: JMJD2A Tudor, HP1b binding inh, BAZ2B block, L3MBTL1 block)
CCCC/C=C/[C@@H](c1ccccc1)C1COC(=O)CC1O (stereo not given in full)	none (no result: G9a inh, BAZ2B block, L3MBTL1 block)
COc1ccc(CCNCC(=O)Nc2ccc(C)c(Br)c2)cc1OC	JMJD2A Tudor 50µM, G9a inh 40µM, HP1b binding inh inconclusive, BAZ2B block inconclusive
Cc1ccc(SC/C(O)=C(\C#N)c2nc3ccccc3s2)cc1	G9a inh inconclusive
